# Experimental data as given in ChEMBL document CHEMBL2218924, “A broad activity screen in support of a chemogenomic map for kinase signalling research and drug discovery” (Biochem J, 2013).
# How the values were obtained:
# [1] = biological target: T1, Serine/threonine-protein kinase Sgk2 (Homo sapiens) (UniProt Q9HBY8); conditions: at 1 µM
# T1 sequence (whole entry): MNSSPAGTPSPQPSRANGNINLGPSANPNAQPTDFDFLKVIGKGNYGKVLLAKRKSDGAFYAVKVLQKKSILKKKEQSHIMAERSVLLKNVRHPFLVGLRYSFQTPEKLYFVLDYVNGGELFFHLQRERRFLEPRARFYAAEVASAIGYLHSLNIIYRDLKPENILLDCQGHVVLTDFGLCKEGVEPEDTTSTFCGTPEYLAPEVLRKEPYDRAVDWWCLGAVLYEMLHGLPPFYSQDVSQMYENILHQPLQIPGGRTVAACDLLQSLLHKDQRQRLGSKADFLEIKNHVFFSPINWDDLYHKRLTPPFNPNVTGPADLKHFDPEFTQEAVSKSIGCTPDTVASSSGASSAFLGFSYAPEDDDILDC
# [2] = biological target: T1, Serine/threonine-protein kinase Sgk2 (Homo sapiens); conditions: at 10 µM
# [3] = biological target: T2, Serine/threonine-protein kinase Sgk3 (Homo sapiens) (UniProt Q96BR1); conditions: at 1 µM
# T2 sequence (whole entry): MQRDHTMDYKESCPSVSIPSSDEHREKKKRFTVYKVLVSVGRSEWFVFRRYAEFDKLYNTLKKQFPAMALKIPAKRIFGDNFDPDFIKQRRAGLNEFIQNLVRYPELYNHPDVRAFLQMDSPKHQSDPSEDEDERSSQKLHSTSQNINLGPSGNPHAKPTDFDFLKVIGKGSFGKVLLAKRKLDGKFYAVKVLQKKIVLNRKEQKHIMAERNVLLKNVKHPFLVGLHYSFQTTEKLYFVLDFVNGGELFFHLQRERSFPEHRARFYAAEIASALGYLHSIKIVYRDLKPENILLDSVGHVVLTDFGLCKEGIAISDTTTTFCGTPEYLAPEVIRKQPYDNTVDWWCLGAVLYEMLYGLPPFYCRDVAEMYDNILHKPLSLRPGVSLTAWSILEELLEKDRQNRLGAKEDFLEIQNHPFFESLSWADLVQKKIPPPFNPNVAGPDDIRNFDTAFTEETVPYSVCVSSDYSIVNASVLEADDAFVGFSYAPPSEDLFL
# [4] = biological target: T2, Serine/threonine-protein kinase Sgk3 (Homo sapiens); conditions: at 10 µM
# [5] = biological target: Serine/threonine-protein kinase SIK1 (Homo sapiens) (UniProt P57059); conditions: at 1 µM
# [6] = biological target: Serine/threonine-protein kinase SIK1 (Homo sapiens) (UniProt P57059); conditions: at 10 µM
# [7] = biological target: SRSF protein kinase 1 (Homo sapiens) (UniProt Q96SB4); conditions: at 1 µM
# [8] = biological target: SRSF protein kinase 1 (Homo sapiens) (UniProt Q96SB4); conditions: at 10 µM
# [9] = biological target: SRSF protein kinase 2 (Homo sapiens) (UniProt P78362); conditions: at 1 µM
# [10] = biological target: Serine/threonine-protein kinase 33 (Homo sapiens) (UniProt Q9BYT3); conditions: at 1 µM
# [11] = biological target: Serine/threonine-protein kinase 33 (Homo sapiens) (UniProt Q9BYT3); conditions: at 10 µM
# [12] = biological target: Serine/threonine-protein kinase PLK2 (Homo sapiens) (UniProt Q9NYY3); conditions: at 1 µM
# [13] = biological target: Serine/threonine-protein kinase PLK2 (Homo sapiens) (UniProt Q9NYY3); conditions: at 10 µM
# [14] = biological target: Tyrosine-protein kinase SYK (Homo sapiens) (UniProt P43405); conditions: at 1 µM
# [15] = biological target: Tyrosine-protein kinase SYK (Homo sapiens) (UniProt P43405); conditions: at 10 µM
# [16] = biological target: T3, Mitogen-activated protein kinase kinase kinase 7 (Homo sapiens) (UniProt O43318); conditions: at 1 µM
# T3 sequence (whole entry): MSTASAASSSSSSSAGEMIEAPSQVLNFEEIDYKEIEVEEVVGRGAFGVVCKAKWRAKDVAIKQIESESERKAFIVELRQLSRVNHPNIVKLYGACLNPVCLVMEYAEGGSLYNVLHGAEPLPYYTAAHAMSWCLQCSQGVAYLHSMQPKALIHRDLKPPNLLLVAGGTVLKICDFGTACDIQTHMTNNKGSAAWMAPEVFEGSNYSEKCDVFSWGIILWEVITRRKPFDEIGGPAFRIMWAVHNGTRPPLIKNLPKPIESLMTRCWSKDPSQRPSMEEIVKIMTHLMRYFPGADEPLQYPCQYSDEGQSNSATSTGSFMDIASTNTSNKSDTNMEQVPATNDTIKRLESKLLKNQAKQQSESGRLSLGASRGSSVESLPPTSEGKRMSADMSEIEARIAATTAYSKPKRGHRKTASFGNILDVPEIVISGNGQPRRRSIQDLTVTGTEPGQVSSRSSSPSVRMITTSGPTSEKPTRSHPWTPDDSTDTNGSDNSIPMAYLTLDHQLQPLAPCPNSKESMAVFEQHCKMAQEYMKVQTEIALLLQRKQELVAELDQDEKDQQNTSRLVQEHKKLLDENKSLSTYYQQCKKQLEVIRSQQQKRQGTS
# [17] = biological target: T3, Mitogen-activated protein kinase kinase kinase 7 (Homo sapiens); conditions: at 10 µM
# [18] = biological target: T4, Serine/threonine-protein kinase TAO1 (Homo sapiens) (UniProt Q7L7X3); conditions: at 1 µM
# T4 sequence (whole entry): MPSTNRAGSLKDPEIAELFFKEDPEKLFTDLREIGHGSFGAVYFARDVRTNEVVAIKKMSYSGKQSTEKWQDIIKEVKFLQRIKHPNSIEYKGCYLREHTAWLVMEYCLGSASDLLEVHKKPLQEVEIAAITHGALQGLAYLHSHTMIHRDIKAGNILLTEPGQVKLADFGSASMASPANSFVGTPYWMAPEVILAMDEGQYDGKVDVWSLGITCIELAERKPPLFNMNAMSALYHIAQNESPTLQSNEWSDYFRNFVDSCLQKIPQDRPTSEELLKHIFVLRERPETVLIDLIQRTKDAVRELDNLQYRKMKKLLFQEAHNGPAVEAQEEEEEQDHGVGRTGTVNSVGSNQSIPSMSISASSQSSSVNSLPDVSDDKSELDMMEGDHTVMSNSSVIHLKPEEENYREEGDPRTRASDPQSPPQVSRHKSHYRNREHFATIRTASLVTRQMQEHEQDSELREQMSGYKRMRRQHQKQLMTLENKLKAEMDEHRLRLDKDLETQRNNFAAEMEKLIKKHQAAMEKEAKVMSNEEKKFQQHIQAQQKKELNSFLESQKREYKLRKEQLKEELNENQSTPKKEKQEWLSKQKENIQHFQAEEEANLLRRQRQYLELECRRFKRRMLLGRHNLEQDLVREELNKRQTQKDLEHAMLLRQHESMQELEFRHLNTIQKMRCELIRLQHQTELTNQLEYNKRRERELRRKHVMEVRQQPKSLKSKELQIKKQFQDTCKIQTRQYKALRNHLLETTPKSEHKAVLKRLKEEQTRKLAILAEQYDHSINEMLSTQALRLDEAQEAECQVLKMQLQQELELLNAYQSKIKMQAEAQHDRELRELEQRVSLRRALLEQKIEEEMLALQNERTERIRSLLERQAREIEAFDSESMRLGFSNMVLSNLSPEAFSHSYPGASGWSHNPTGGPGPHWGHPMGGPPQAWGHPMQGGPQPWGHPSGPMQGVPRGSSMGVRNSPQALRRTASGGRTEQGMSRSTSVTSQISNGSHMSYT
# [19] = biological target: T4, Serine/threonine-protein kinase TAO1 (Homo sapiens); conditions: at 10 µM
# [20] = biological target: SRSF protein kinase 2 (Homo sapiens) (UniProt P78362); conditions: at 10 µM
# SRSF protein kinase 1 (Homo sapiens), sequence (Q96SB4 whole entry): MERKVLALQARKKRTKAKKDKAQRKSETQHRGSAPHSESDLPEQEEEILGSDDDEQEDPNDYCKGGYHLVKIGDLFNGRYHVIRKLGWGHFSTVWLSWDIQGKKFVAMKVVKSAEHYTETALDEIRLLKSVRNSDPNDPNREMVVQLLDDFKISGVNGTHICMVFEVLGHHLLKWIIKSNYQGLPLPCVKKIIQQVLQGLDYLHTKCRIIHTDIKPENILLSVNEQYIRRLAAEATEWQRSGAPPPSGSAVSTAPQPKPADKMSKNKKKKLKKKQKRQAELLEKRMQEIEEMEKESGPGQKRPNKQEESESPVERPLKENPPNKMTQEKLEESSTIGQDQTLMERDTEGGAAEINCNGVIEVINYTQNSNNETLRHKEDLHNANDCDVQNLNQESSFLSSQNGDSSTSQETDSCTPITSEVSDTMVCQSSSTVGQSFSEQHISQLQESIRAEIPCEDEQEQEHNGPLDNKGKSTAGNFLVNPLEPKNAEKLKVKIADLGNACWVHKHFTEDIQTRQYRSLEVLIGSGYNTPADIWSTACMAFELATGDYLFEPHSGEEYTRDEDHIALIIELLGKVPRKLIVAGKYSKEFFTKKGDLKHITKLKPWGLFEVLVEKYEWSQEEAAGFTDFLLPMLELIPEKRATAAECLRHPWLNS
# Serine/threonine-protein kinase SIK1 (Homo sapiens), sequence (P57059 whole entry): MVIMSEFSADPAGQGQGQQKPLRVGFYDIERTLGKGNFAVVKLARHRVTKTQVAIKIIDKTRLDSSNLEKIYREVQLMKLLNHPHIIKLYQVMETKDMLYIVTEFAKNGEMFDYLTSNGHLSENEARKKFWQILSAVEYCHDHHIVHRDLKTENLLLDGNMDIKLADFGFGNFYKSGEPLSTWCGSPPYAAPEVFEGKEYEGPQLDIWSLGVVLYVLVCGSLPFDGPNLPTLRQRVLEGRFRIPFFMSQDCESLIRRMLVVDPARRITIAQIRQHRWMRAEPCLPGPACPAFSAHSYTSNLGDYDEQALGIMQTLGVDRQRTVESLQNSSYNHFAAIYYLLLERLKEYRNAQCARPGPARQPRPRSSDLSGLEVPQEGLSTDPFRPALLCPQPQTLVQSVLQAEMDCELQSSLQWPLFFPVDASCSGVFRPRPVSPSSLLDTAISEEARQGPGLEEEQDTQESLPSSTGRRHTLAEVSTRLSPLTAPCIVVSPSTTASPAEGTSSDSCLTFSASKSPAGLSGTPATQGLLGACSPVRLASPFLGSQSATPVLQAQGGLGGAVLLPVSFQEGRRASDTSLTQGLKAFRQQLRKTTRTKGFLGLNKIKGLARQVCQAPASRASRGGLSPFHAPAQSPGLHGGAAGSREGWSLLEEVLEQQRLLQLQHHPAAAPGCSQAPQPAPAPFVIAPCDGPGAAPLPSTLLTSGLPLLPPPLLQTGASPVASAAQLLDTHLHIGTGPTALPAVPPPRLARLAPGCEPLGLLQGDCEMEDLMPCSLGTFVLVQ
# SRSF protein kinase 2 (Homo sapiens), sequence (P78362 whole entry, looked up): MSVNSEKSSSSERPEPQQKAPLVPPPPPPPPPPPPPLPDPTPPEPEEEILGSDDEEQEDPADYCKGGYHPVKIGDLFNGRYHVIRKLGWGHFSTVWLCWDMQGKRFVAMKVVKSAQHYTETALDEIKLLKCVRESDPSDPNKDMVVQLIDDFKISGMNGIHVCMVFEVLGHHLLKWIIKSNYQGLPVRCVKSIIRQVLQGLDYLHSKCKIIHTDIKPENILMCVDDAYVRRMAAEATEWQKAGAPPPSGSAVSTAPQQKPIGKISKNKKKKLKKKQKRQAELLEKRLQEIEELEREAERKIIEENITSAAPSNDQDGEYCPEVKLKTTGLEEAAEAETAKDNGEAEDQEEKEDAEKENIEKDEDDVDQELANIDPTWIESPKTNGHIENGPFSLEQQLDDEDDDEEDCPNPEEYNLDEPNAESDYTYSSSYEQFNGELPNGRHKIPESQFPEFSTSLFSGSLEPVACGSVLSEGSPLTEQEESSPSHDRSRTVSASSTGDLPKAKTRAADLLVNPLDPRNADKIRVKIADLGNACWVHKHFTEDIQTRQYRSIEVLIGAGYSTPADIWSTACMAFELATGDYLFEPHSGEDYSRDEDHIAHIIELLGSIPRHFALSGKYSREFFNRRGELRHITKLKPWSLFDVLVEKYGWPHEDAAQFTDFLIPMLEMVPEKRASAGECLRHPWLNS
# Serine/threonine-protein kinase 33 (Homo sapiens), sequence (Q9BYT3 whole entry, looked up): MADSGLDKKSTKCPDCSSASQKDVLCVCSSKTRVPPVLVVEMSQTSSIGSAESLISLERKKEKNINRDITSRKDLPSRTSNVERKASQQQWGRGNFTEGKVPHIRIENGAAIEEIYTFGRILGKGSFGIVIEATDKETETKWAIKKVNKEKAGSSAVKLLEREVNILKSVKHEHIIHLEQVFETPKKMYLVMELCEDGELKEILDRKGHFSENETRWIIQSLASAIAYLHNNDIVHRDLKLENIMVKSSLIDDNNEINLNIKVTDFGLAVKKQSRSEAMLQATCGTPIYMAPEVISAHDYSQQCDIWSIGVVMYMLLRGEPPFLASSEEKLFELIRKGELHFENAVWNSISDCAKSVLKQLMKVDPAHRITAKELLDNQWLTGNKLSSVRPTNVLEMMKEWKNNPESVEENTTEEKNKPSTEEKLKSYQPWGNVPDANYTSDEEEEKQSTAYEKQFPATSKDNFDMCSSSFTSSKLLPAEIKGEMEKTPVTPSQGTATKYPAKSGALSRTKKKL
# Serine/threonine-protein kinase PLK2 (Homo sapiens), sequence (Q9NYY3 whole entry, looked up): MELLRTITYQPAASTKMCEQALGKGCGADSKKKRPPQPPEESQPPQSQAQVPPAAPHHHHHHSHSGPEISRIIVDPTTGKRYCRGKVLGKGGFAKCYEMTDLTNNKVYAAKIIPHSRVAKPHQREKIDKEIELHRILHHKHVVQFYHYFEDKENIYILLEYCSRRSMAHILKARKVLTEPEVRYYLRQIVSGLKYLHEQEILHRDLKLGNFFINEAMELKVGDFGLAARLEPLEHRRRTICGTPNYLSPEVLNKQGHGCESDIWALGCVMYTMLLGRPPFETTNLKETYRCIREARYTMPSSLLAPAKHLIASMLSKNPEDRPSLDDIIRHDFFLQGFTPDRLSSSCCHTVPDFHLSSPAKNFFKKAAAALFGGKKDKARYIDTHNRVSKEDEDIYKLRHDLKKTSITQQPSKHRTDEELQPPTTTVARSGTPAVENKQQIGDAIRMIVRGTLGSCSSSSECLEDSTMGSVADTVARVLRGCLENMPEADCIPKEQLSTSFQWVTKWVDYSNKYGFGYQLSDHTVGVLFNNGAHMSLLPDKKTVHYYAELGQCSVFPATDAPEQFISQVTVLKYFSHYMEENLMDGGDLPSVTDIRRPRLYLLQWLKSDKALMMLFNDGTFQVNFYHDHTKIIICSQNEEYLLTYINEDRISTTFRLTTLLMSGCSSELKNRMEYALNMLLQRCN
smiles,measurement,setting,value
C[S+]([O-])c1ccc(-c2nc(-c3ccc(F)cc3)c(-c3ccncc3)[nH]2)cc1 (stereo unspecified),residual activity,[1],114%
same,residual activity,[2],81%
same,residual activity,[3],120%
same,residual activity,[4],101%
same,residual activity,[5],132%
same,residual activity,[6],93%
same,residual activity,[7],112%
same,residual activity,[8],109%
same,residual activity,[9],112%
same,residual activity,[10],106%
same,residual activity,[11],109%
same,residual activity,[12],116%
same,residual activity,[13],103%
same,residual activity,[14],112%
same,residual activity,[15],101%
same,residual activity,[16],106%
same,residual activity,[17],101%
same,residual activity,[18],100%
same,residual activity,[19],77%
COc1ccc(CNc2nc(N(CCO)CCO)nc3c2ncn3C(C)C)cc1,residual activity,[3],114%
Cc1nc2cc3nc(-c4cccs4)cnc3cc2n1C,residual activity,[3],94%
COc1cc2ncnc(Nc3ccc(OCc4ccccc4)cc3)c2cc1OC,residual activity,[1],89%
same,residual activity,[2],96%
same,residual activity,[3],115%
same,residual activity,[4],108%
same,residual activity,[5],82%
same,residual activity,[6],103%
same,residual activity,[7],102%
same,residual activity,[8],116%
same,residual activity,[9],108%
same,residual activity,[20],104%
same,residual activity,[10],100%
same,residual activity,[11],105%
same,residual activity,[12],108%
same,residual activity,[13],105%
same,residual activity,[14],116%
same,residual activity,[15],82%
same,residual activity,[16],99%
same,residual activity,[17],96%
same,residual activity,[18],108%
same,residual activity,[19],91%
O=C1NC(=O)/C(=C/c2ccc3c(c2)OC(F)(F)O3)S1,residual activity,[3],109%
Cc1ccc(NC2=CC(=O)c3sc(C)nc3C2=O)cc1,residual activity,[3],96%
CC(=O)O/N=C1\C(=C2\C(=O)Nc3cc(Br)ccc32)Nc2ccccc21,residual activity,[3],114%
O=C1c2ccccc2-[n+]2ccc3c([nH]c4ccccc43)c21,residual activity,[3],99%
COc1cccc(-c2cc(=O)c3ccccc3o2)c1N,residual activity,[3],104%
O=[N+]([O-])/C=C/c1ccc2c(c1)OCO2,residual activity,[1],89%
same,residual activity,[2],66%
same,residual activity,[3],110%
same,residual activity,[4],87%
same,residual activity,[5],100%
same,residual activity,[6],112%
same,residual activity,[7],111%
same,residual activity,[8],99%
same,residual activity,[9],97%
same,residual activity,[20],98%
same,residual activity,[10],93%
same,residual activity,[11],89%
same,residual activity,[12],102%
same,residual activity,[13],102%
same,residual activity,[14],123%
same,residual activity,[15],82%
same,residual activity,[16],92%
same,residual activity,[17],90%
same,residual activity,[18],101%
same,residual activity,[19],98%
CCn1cnc2c(Nc3cccc(Cl)c3)nc(N[C@@H]3CCCC[C@@H]3N)nc21,residual activity,[1],97%
same,residual activity,[2],65%
same,residual activity,[4],59%
same,residual activity,[5],20%
same,residual activity,[6],0%
same,residual activity,[8],39%
same,residual activity,[9],69%
same,residual activity,[20],32%
same,residual activity,[10],87%
same,residual activity,[11],42%
same,residual activity,[12],92%
same,residual activity,[13],54%
same,residual activity,[14],99%
same,residual activity,[15],57%
same,residual activity,[16],89%
same,residual activity,[17],65%
same,residual activity,[18],68%
same,residual activity,[19],15%
CO[C@H]1C[C@@H]2CC[C@@H](C)[C@@](O)(O2)C(=O)C(=O)N2CCCC[C@H]2C(=O)O[C@H]([C@H](C)C[C@@H]2CC[C@@H](O)[C@H](OC)C2)CC(=O)[C@H](C)/C=C(\C)[C@@H](O)[C@@H](OC)C(=O)[C@H](C)C[C@H](C)/C=C/C=C/C=C/1C,residual activity,[3],112%
O=C1NC(=O)/C(=C\c2ccc3nccnc3c2)S1,residual activity,[3],114%
O=C(Nc1nc2ccccc2n1CCN1CCOCC1)c1cccc([N+](=O)[O-])c1,residual activity,[3],108%
NC(=O)Nc1sc(-c2ccc(F)cc2)cc1C(N)=O,residual activity,[3],93%
CC(C)(C)c1cc(C=C(C#N)C#N)cc(Br)c1O,residual activity,[1],98%
same,residual activity,[2],70%
same,residual activity,[5],103%
same,residual activity,[6],139%
same,residual activity,[7],114%
same,residual activity,[9],105%
same,residual activity,[20],81%
same,residual activity,[10],110%
same,residual activity,[11],108%
same,residual activity,[13],67%
same,residual activity,[14],128%
same,residual activity,[16],104%
same,residual activity,[17],103%
same,residual activity,[18],112%
same,residual activity,[19],70%
CN(C)c1ccc(/C=C2\C(=O)Nc3ccccc32)cc1,residual activity,[3],106%
Oc1c2ccccc2c2c3c(cccc13)N=N2,residual activity,[3],85%
CC#CC(=O)Nc1cc2c(Nc3ccc(F)c(Cl)c3)ncnc2cn1,residual activity,[3],102%
O=c1[nH]c2ccccc2n1C1CCN(Cc2ccc(-c3nc4cc5[nH]cnc5cc4nc3-c3ccccc3)cc2)CC1,residual activity,[1],100%
same,residual activity,[2],74%
same,residual activity,[3],94%
same,residual activity,[4],81%
same,residual activity,[5],115%
same,residual activity,[6],44%
same,residual activity,[7],80%
same,residual activity,[8],97%
same,residual activity,[9],99%
same,residual activity,[20],80%
same,residual activity,[10],100%
same,residual activity,[11],95%
same,residual activity,[12],91%
same,residual activity,[13],92%
same,residual activity,[14],125%
same,residual activity,[15],76%
same,residual activity,[16],97%
same,residual activity,[17],96%
same,residual activity,[18],102%
same,residual activity,[19],65%
